# Data: PubChem BioAssay (EPA / NIEHS)
# Records with an inconclusive call do not appear. Calls of active or inactive are those of the source. Rule for the calls: active = hit-call score of the fitted dose curve at least 0.9, where 1 is the maximum; inconclusive = response in the unintended direction; inactive = score below 0.9.
# Molecular target: Peroxisome proliferator-activated receptor gamma (Homo sapiens) (UniProt P37231)
# Test: OT_PPARg_PPARgSRC1_0480: Odyssey Thera (OT) 8-hour Protein-Complementation Assay for Peroxisome Proliferator-activated Receptor Gamma / SRC-1 Co-activator (AID 2283387);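 note: nuclear to cytoplasmic split Venus YFP fluorescence ratio reporting PPARg SRC-1 interaction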
# Protocol: OT_PPARg_PPARgSRC1_0480 is a cell-based assay that uses HEK293T, a human kidney cell line, with measurements taken at 8 hours after chemical dosing in a 384-well plate.OT_PPARg_PPARgSRC1_0480 is one of one assay component(s) measured or calculated from the OT_PPARg_PPARgSRC1_0480 assay. It is designed to make measurements of protein fragment complementation, a form of binding reporter, as detected with fluorescence intensity signals by Protein-fragment Complementation technology.Data from the assay component OT_PPARg_PPARgSRC1_0480 was analyzed into 1 assay endpoint. This assay endpoint, OT_PPARg_PPARgSRC1_0480, was analyzed in the positive analysis fitting direction relative to DMSO as the negative control and baseline of activity. Using a type of binding reporter, measures of receptor for gain-of-signal activity can be used to understand the binding at the pathway-level as they relate to the gene PPARG. Furthermore, this assay endpoint can be referred to as a primary readout, because the performed assay has only produced 1 assay endpoint. To generalize the intended target to other relatable targets, this assay endpoint is annotated to the nuclear receptor intended target family, where the subfamily is non-steroidal.
# The OT PPARg/SRC-1 assay assessed receptor-chemical interactions using a rapidly maturing, intensely fluorescent mutant of YFP known as Venus, rationally dissected into two separate fragments. The fragments were obtained as follows: first, fragments coding for YFP1 and YFP2 (corresponding to amino acid residues 1-158 and 159-239 of the full length YFP, respectively) were generated by oligonucleotide synthesis (Blue Heron Biotechnology), and then PCR mutagenesis was used to generate the mutant fragments IFP1 and IFP2. Fusion constructs were transfected into HEK293T cells with a (Gly4Ser)2 linker between the PPARg/SRC-1 and YFP fragment genes to facilitate complementation when interacting proteins bring fragments into close proximity. The construct is transiently transfected in HEK293T cells 48 hours prior to treatment with test compounds. Cells are seeded into optical quality 384-well poly-D-lysine coated plates in MEM alpha medium (Invitrogen) supplemented with 10 percent FBS (Gemini Bio-Products) 1 percent penicillin and 1 percent streptomycin, and grown in 37C incubator equilibrated to 5 percent CO2. Cells are allowed to adhere for 24 hours prior to treatment with compounds of interest or controls for 8 hours. Cells are fixed in 4 percent formaldehyde and stained with Draq5 (BioStatus) to identify cells and subcellular compartment boundaries prior to signal detection. 8 Images per well were acquired on an Evotec Opera at 2 wavelengths (488 and 635nm), and the ratio of fluorescence in the nucleus relative to fluorescence in the cytoplasm (N/C Ratio) in the 488nm channel was calculated for a minimum of 350 cells per image.
# Chain of Peroxisome proliferator-activated receptor gamma (Homo sapiens) (P37231 whole entry, looked up): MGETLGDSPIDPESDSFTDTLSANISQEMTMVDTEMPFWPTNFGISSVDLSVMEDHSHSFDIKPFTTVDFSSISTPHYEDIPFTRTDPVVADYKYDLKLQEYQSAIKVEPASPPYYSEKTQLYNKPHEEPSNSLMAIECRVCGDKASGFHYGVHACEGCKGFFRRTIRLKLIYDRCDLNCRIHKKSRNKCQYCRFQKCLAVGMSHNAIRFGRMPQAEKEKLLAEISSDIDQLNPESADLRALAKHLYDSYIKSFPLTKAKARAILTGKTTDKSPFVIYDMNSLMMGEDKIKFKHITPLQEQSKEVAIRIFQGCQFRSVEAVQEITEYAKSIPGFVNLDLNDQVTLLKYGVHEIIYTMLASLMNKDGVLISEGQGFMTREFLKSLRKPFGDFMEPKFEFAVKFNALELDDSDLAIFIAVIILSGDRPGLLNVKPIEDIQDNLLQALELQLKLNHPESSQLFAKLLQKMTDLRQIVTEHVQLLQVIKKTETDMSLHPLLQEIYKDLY
SMILES,outcome,AC50
O=C(O)C1(c2ccc3c(c2)OC[C@H](Cc2ccc(-c4ccccc4)cc2)[C@H]3O)CCCC1,inactive,–
Nc1ccc(N)cc1,inactive,–
O=S1OC[C@@H]2[C@H](CO1)[C@]1(Cl)C(Cl)=C(Cl)[C@@]2(Cl)C1(Cl)Cl (stereo not given in full),inactive,–
Oc1c(Br)cc(Br)cc1Br,inactive,–
Oc1cc(Cl)c(Cl)cc1Cl,inactive,–
O=c1nc(O)n(Cl)c(=O)n1Cl,inactive,–
CCOCn1c(-c2ccc(Cl)cc2)c(C#N)c(Br)c1C(F)(F)F,inactive,–
O=[N+]([O-])c1ccccc1O,inactive,–
CC(C)N(C(=O)CCl)c1ccccc1,inactive,–
Cc1cc(Cl)ccc1OC(C)C(=O)O (stereo not given),inactive,–
O=C(CBr)c1ccc(O)cc1,inactive,–
CC1(C)[C@H](C(=O)O[C@H](C#N)c2cccc(Oc3ccccc3)c2)[C@@H]1/C=C(\Cl)C(F)(F)F,inactive,–
CCOP(=S)(OCC)O/N=C(\C#N)c1ccccc1,inactive,–
CC(C)(C)c1ccccc1O,inactive,–
O=C1c2ccccc2C(=O)C1C(=O)C(c1ccccc1)c1ccc(Cl)cc1 (stereo not given),inactive,–
O=[N+]([O-])c1ccc(Cl)c([N+](=O)[O-])c1,inactive,–
CC(O)(CS(=O)(=O)c1ccc(F)cc1)C(=O)Nc1ccc(C#N)c(C(F)(F)F)c1 (stereo not given),inactive,–
O=C(CCl)Nc1ccccc1,inactive,–
O=c1[nH]c(=O)n(Cl)c(=O)n1Cl,inactive,–
COC(=O)Nc1cccc(OC(=O)Nc2cccc(C)c2)c1,inactive,–

SMILES,outcome,AC50
N#CCC#N,inactive,–
O=CCCl,inactive,–
CCN(CCO)CCO,inactive,–
CCCCCCCCCCCCN(C)C,inactive,–
CNC(=O)O/N=C/C(C)(C)S(C)(=O)=O,inactive,–
CCC[CH2][Sn]([CH2]CCC)([CH2]CCC)[CH2]CCC,inactive,–
O=C(N[C@H]1CN2CCC1CC2)c1ccc2c(c1)OCCO2,inactive,–
COc1ccccc1N,inactive,–
N#Cc1cccnc1,inactive,–
N#CS,inactive,–
N#CCCC(Br)(C#N)CBr (stereo not given),inactive,–
Cc1cc(Cl)ccc1O,inactive,–
CCC[CH2][Sn]([Cl])([Cl])[CH2]CCC,inactive,–
CCCSP(=S)(OCC)Oc1ccc(SC)cc1 (stereo not given),inactive,–
O=S1(=O)OC(c2cc(Br)c(O)c(Br)c2)(c2cc(Br)c(O)c(Br)c2)c2ccccc21,–,46.5 µM (active)
O=C(O)COc1cc(Cl)c(Cl)cc1Cl,inactive,–
COc1ccc(N)cc1,inactive,–
Clc1cccc(Cl)c1,inactive,–
Cc1cc(Cl)ccc1OCCCC(=O)O,inactive,–
CN(N=O)C(N)=O,inactive,–
